Measurements taken from PubChem BioAssay.
Unmarked numbers belong to inactive results.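 Rule for the calls: active = viability at or under a set limit in both replicates, limit being median viability minus 3 SD (cut at about 48% in these data, passing the limit was not always enough); inconclusive = at or under the limit in just one replicate; inactive = at or above the limit in both replicates.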

Assay: growth inhibitors of H69AR lung tumor, primary screen, human, duplicate replicates (AID 580);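 note: 100% = mean luminescence of untreated wells and 0% = no signal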
Conditions: H69AR lung tumor cells viability, ATP luminescence, 72 h; at 10 µM; hits give low values

Row | SMILES | viability [%]
1 | Cc1nnc(NC(=O)CCC(=O)N2CCC(C)CC2)s1 | 90.8
2 | Cc1ccc(-c2ccc(=O)n(CC(=O)NCCCN3CCCCC3C)n2)cc1 (centres undefined) | 91.9
3 | O=C(CN1CCN(Cc2ccccc2)CC1)Nc1ccc(Cl)cn1 | 85.1
4 | O=C(Nc1cccc(OCC(=O)N2CCOCC2)c1)C1CCCCC1 | 112
5 | O=C(CN1CCN(c2ccccn2)CC1)N1c2ccccc2CCc2ccccc21 | 107
6 | CCOc1ccc(NC(=O)C2CC(=O)N(CC)C(=Nc3ccc4c(c3)OCO4)S2)cc1 (centres undefined) | 84
7 | CNC(=O)NCCN1CCCC1=O | 102
8 | CCCNC(=O)c1cc(S(=O)(=O)N2CCc3ccccc32)ccc1F | 97
9 | Cc1cc(NC(=O)c2cnn3c(C(F)F)cc(C4CC4)nc23)no1 | 82.4
10 | CCOC(=O)Cc1csc(/C(=N/O)C(N)=O)n1 | 92.6
11 | O=C(COC(=O)c1cccc(S(=O)(=O)N2CCc3ccccc32)c1)NC1CCS(=O)(=O)C1 (centres undefined) | 102
12 | CN1[C@@H](CC(=O)c2ccccc2)CCC[C@H]1C[C@H](O)c1ccccc1 | 84.1
13 | O=C(CSc1n[nH]c(=O)[nH]c1=O)c1ccccc1 | 101
14 | CC(O)Cn1cnc2c1c(=O)n(C)c(=O)n2C (centres undefined) | 95.8
15 | O=C(CNCC1CCCO1)Nc1ccccc1-n1cccc1 (centres undefined) | 95.7
16 | COc1cccc(N2CCN(CC(=O)c3c[nH]c4ccc(OC)cc34)CC2C)c1 (centres undefined) | 70.4
17 | COC(=O)c1c(NC(=O)CCc2ccc(C)o2)sc(C)c1C | 81.7
18 | O=C(COC(=O)c1cc(S(=O)(=O)N2CCOCC2)cs1)c1ccccc1 | 99.9
19 | Cc1ccc(S(=O)(=O)NCC(=O)OCN2C(=O)c3ccccc3C2=O)cc1 | 105
20 | COc1ccc(C(=O)Nc2ccc(S(=O)(=O)Nc3onc(C)c3C)cc2)cc1 | 117

Row | SMILES | viability [%]
21 | O=C(O)CCN(CCC(=O)O)c1nnc(SCc2ccccc2)s1 | 93.6
22 | CS(=O)(=O)N(CC(=O)N1CCc2ccccc2C1)c1ccc2c(c1)OCO2 | 102
23 | C=CCSc1nnc(NC(=O)c2ccc(S(=O)(=O)NCC3CCCO3)cc2)s1 (centres undefined) | 90.4
24 | OC(CCCN1CCC(O)(c2ccc(Cl)cc2)CC1)c1ccc(F)cc1 (centres undefined) | 66.1
25 | COc1ccc(C(O)C(CN2CCOCC2)c2ccccc2)cc1F (centres undefined) | 103
26 | C=CCn1c(SCC(=O)NCC2CCCO2)nc2scc(-c3ccco3)c2c1=O (centres undefined) | 92.9
27 | Cc1ccc(C)c(CSc2nnc(CCN)o2)c1 | 71.2
28 | Cc1c(N=C2SCC(=O)N2c2c(C)n(C)n(-c3ccccc3)c2=O)c(=O)n(-c2ccccc2)n1C | 94.2
29 | COc1cc(C2N=C(c3ccccc3)NO2)cc(Br)c1O (centres undefined) | 84.8
30 | CC1(C)Cc2c(sc3c2C2=NCCN2C=N3)CS1 | 105
31 | Cc1ccc(C(C(=O)NC2CCCCC2)N(C(=O)c2csnn2)C2CCCC2)o1 (centres undefined) | 80.4
32 | Cc1cn2c(-c3ccncc3)nnc2s1 | 99.8
33 | CCOc1ccc(S(=O)(=O)Nc2ccc(Cl)cn2)c(C)c1C | 87.6
34 | CN(C)CCC(c1ccc(Br)cc1)c1ccccn1 (centres undefined) | 102
35 | COc1ccc(C(c2nnnn2C2CCCC2)N2CCC(C)CC2)c(OC)c1 (centres undefined) | 87.8
36 | COCCN(CCOC)C(=O)CCn1c(=O)oc2ccccc21 | 89
37 | CCOC(=O)c1sc2cccc(F)c2c1N | 88.1
38 | CC1=NN(c2ccccc2)C(=O)C1 | 94.5
39 | COc1nc(-c2ccc(Cl)cc2)ccc1-c1noc(-c2ccncc2)n1 | 82.4
